Laboratory results as given in article PMC7862700, “An all-to-all approach to the identification of sequence-specific readers for epigenetic DNA modifications on cytosine”.

What was measured:
Assay in all cases: DAPPL (digital affinity profiling via proximity ligation, sequencing); 10 mM Tris-HCl pH 7.5, 50 mM NaCl, 1 mM DTT, 4% glycerol, room temperature, 30 min; GST-TFs on glutathione beads, 16-mer random dsDNA library, 0.1% formaldehyde crosslink after washing; high values mean tight binding
Conditions in all cases: protein: recombinant; tags: N-terminal GST; dsDNA, one strand shown
ERF = biological target: T1, ERF (Homo sapiens, UniProt P50548 1-548)
T1 sequence: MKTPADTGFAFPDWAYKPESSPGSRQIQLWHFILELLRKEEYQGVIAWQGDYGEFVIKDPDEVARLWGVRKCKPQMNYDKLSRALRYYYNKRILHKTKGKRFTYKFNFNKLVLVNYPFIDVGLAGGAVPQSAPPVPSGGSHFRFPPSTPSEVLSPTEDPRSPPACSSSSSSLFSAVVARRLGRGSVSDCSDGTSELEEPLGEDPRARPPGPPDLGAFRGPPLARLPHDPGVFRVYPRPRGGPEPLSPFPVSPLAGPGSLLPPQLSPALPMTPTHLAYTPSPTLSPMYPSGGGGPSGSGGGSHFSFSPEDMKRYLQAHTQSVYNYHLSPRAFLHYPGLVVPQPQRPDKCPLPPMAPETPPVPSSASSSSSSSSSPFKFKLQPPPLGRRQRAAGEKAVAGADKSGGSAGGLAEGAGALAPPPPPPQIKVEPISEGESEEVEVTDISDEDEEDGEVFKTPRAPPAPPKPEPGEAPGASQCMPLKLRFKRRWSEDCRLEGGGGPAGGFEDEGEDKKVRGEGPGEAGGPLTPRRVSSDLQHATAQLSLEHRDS
How it was run: (§1)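 Human transcription factors carrying a GST fusion were produced in yeast, bound to glutathione beads, tagged with DNA barcodes and pooled together with a tag-only sample. Each pool was held with 200 nmole of a random double-stranded 16-mer DNA library in Tris/NaCl/DTT/glycerol buffer for 30 min at room temperature, then washed, crosslinked in 0.1% formaldehyde, proximity-ligated with BsaI/T4 ligase (1 h, 37 °C), PCR-amplified and sequenced on an Illumina NextSeq500. Binding signal is the read frequency of each hexamer for a given factor divided by its frequency in the tag-only sample.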

ETV3L = biological target: T2, ETV3L (Homo sapiens, UniProt Q6ZN32 1-361)
T2 sequence: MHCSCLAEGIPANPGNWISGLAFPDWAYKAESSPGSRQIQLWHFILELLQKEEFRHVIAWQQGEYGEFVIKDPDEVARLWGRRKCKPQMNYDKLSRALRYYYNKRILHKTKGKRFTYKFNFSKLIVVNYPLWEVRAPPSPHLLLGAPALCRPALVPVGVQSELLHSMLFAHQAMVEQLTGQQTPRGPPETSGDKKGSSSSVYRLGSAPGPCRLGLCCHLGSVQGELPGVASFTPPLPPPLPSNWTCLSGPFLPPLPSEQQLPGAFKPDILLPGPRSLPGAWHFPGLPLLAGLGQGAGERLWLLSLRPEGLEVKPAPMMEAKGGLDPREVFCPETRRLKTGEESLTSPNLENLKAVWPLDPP
How it was run: as §1

ETS2 = biological target: T3, ETS2 (Homo sapiens, UniProt P15036 1-469)
T3 sequence: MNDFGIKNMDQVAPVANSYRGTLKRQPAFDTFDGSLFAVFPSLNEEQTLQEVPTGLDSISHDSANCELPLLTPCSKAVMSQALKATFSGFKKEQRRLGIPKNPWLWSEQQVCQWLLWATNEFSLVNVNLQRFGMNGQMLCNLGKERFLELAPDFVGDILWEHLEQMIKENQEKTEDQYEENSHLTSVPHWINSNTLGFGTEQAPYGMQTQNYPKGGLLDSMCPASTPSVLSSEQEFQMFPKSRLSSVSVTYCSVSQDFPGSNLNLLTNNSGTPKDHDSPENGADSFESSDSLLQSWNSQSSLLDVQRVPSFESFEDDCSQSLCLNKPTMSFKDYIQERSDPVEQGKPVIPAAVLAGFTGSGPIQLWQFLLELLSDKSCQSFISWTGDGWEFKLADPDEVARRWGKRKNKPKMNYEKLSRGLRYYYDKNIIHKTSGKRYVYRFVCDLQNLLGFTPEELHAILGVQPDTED
How it was run: as §1

SPDEF = biological target: T4, SPDEF (Homo sapiens, UniProt O95238 1-335)
T4 sequence: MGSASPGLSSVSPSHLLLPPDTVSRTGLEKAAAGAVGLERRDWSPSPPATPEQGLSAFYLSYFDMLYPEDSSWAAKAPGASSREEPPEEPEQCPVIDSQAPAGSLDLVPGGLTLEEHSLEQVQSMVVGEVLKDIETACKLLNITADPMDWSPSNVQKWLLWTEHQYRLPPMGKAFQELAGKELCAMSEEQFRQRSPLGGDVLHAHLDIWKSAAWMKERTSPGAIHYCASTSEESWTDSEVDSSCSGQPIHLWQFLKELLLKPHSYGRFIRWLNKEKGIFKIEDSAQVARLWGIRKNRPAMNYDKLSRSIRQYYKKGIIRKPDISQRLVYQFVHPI
How it was run: as §1

ETV7 = biological target: T5, ETV7 (Homo sapiens, UniProt Q9Y603 1-341)
T5 sequence: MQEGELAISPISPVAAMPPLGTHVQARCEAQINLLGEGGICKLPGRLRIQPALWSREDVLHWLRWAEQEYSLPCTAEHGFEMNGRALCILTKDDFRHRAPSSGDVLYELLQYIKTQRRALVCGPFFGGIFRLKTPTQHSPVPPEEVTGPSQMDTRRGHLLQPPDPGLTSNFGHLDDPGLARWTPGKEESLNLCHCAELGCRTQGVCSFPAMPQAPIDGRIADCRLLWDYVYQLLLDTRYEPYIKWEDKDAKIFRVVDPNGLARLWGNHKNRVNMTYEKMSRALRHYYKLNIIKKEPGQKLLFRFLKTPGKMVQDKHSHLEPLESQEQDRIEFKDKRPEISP
How it was run: as §1

ELF5 = biological target: T6, ELF5 (Homo sapiens, UniProt Q9UKW6-2 1-255)
T6 sequence: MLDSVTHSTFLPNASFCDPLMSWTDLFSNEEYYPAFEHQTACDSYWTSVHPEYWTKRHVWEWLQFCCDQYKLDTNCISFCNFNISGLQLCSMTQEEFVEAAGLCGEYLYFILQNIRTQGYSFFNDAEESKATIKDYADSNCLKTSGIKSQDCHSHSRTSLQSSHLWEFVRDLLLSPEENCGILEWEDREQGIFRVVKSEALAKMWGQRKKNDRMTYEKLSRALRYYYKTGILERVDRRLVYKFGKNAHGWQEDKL
How it was run: as §1

ETV3 = biological target: T7, ETV3 (Homo sapiens, UniProt P41162-2 1-143)
T7 sequence: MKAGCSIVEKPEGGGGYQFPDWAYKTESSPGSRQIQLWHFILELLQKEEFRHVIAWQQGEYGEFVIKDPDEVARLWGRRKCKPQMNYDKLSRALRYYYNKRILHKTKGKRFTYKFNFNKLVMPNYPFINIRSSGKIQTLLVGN
How it was run: as §1

ETV6 = ETV6 (Homo sapiens, UniProt P41212 1-452)
How it was run: as §1

Sequence of ETV6 (P41212 whole entry): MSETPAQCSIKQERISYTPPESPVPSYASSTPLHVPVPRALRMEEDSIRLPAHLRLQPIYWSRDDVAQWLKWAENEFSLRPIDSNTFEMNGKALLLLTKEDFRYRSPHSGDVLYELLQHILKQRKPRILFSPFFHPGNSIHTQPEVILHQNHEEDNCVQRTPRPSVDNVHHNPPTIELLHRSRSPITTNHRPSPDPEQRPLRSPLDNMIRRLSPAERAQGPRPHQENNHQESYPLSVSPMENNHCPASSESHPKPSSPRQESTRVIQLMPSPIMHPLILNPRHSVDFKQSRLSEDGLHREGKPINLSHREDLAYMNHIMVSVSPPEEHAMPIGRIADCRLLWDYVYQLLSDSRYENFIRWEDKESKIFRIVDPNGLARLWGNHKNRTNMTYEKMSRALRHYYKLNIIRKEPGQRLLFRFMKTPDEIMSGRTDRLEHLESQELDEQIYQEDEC

Row | Sequence | binding signal (ERF) | binding signal (ETV3L) | binding signal (ETS2) | binding signal (SPDEF) | binding signal (ETV7) | binding signal (ELF5) | binding signal (ETV3) | binding signal (ETV6)
1 | AATAAA | 1.29 fold enrichment (6-mer frequency, TF over GST control) | 1.29 fold enrichment (6-mer frequency, TF over GST control) | 1.31 fold enrichment (6-mer frequency, TF over GST control) | 1.22 fold enrichment (6-mer frequency, TF over GST control) | 1.24 fold enrichment (6-mer frequency, TF over GST control) | 1.2 fold enrichment (6-mer frequency, TF over GST control) | 1.18 fold enrichment (6-mer frequency, TF over GST control) | 1.34 fold enrichment (6-mer frequency, TF over GST control)
2 | CTGATT | 1.21 fold enrichment (6-mer frequency, TF over GST control) | 1.26 fold enrichment (6-mer frequency, TF over GST control) | 1.26 fold enrichment (6-mer frequency, TF over GST control) | 1.21 fold enrichment (6-mer frequency, TF over GST control) | 1.24 fold enrichment (6-mer frequency, TF over GST control) | 1.19 fold enrichment (6-mer frequency, TF over GST control) | 1.17 fold enrichment (6-mer frequency, TF over GST control) | 1.17 fold enrichment (6-mer frequency, TF over GST control)
3 | CTTCGG | 1.68 fold enrichment (6-mer frequency, TF over GST control) | 1.42 fold enrichment (6-mer frequency, TF over GST control) | 1.48 fold enrichment (6-mer frequency, TF over GST control) | 1.36 fold enrichment (6-mer frequency, TF over GST control) | 1.39 fold enrichment (6-mer frequency, TF over GST control) | 1.41 fold enrichment (6-mer frequency, TF over GST control) | 1.55 fold enrichment (6-mer frequency, TF over GST control) | 1.27 fold enrichment (6-mer frequency, TF over GST control)
4 | ACGCTT | 1.5 fold enrichment (6-mer frequency, TF over GST control) | 1.35 fold enrichment (6-mer frequency, TF over GST control) | 1.42 fold enrichment (6-mer frequency, TF over GST control) | 1.39 fold enrichment (6-mer frequency, TF over GST control) | 1.52 fold enrichment (6-mer frequency, TF over GST control) | 1.22 fold enrichment (6-mer frequency, TF over GST control) | 1.4 fold enrichment (6-mer frequency, TF over GST control) | 1.45 fold enrichment (6-mer frequency, TF over GST control)
